Screening data as filed in PubChem.
HTT prom inh: inhibitors of huntingtin promoter activity | Potency, µM (titrated, usually from 57.5 µM), for inactives: at the highest dose activity change, negative = inhibition, usual class: inhibitors | 0.93% of 48,000 active | HEK293 HTT promoter firefly luciferase reporter, 24 h | AID 1508623; further: nearly all actives have a fitted effect of over 50% in size
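HEK293 cells carrying firefly luciferase reporters were seeded at 2,500 per well in Opti-MEM and cultured for 24 h. They were then treated with compounds at up to 57.5 uM final for 24 h at 37 degrees C before Dual-Glo luminescence readout.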
HTT-AS promoter: HTT-AS promoter activation. HEK293 HTT-AS promoter firefly luciferase reporter, 24 h; response scale: percent change from vehicle, -100% = no light. Potency, µM (series often up to 57.5 µM), for the others: at the highest dose activity change, positive = activation, actives largely listed as activators. 0.24% of 48,000 active. AID 1508624; further: nearly all actives have a fitted effect of over 55% in size
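Firefly luciferase signal from promoter-reporter HEK293 cells was scaled between vehicle (0%) and zero RLU (-100%). Compounds were tested at final concentrations of up to 57.5 uM over 24 h at 37 degrees C. PTC124 at 50 uM final served as control inhibitor.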
NTMT1 inh: NTMT1 methyltransferase inhibition; 2.5% of 59,000 active; AID 1645870; Q9BV86; Potency, µM (series often up to 114 µM), inactives show top-dose activity change, negative = inhibition, usual class: inhibitors; NTMT1 MTase-Glo SAH luminescence, purified enzyme;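 further: plate controls were DMSO vehicle for no effect and no enzyme for full effect; nearly all actives have a fitted effect of over 65% in size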
Target sequence (Q9BV86 whole entry, looked up): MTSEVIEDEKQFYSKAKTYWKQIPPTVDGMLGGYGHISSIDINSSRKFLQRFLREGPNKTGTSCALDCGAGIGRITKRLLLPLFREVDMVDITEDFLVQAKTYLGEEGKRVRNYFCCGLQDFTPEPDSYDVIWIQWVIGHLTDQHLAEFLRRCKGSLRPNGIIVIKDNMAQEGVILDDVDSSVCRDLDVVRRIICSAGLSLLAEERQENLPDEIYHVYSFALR
An asterisk follows results filed as active; u = inconclusive; x = no result given; ! = a repeat was not active; [ ] = another dose, or the depositor's remark. Hits are enriched below; roughly 2.4% of the tested compounds scored in any of these assays. The call rests on the fitted dose curve; in most records, active means well fitted curve in the direction sought with a large enough effect; inconclusive means small, poorly fitted or top-dose-only effect, or another doubt; inactive means no such curve, though single readings can be large; an effect the other way counts as inactive or inconclusive. Potency means the concentration at half of the fitted maximal effect.

SMILES	HTT prom inh	HTT-AS promoter	NTMT1 inh
C=CC(=O)Nc1cccc(Nc2nc(Nc3ccccc3)ncc2C)c1	x	x	45µM*
C#Cc1cccc(Nc2nc3cc(C(=O)O)ccc3c3cncnc23)c1	x	x	25µM*
O=C1CC2(CCCC2)[C@H](O)C(=O)N1CCCCN1CCN(c2ncccn2)CC1	x	x	5%[57.5 µM]
COc1ccc(CCNC(=O)c2ccc(Cn3c(=O)c4ccccc4n(Cc4cccc(Cl)c4)c3=O)cc2)cc1OC	u	-32%	11%
N[C@@H](Cc1ccc(O)c(O)c1)C(=O)O	7%	-2%	-20%
CCc1ccc(Nc2ncnc3sc4c(c23)CCCC4)cc1	-24%	-33%	-6%
CCOc1ccccc1C(=O)N1CCC(c2nc3ccccc3o2)CC1	-20%	-34%	89µM*
COCCCNC(=O)c1ccc(Cn2c(=O)c3ccccc3n(CC(=O)Nc3ccc(C)cc3C)c2=O)cc1	-8%	-4%	u
COC(=O)N(CC(=O)O)Cc1cccc(OCc2nc(-c3ccc(Cl)cc3)oc2C)c1	x	x	9%
Cc1ccc(-n2ncc3c(NC(C)c4ccccc4)ncnc32)cc1 (stereo not given)	-11%	11%	0%
CC(=O)Nc1sc2c(c1-c1cccc3c1sc1ccccc13)CCNC2	x	x	-5%
Fc1cnc(-c2ccccc2C(F)F)nc1NCC1CCN(c2cnccn2)CC1	x	x	-1%
Cc1cccc(C(=O)Nc2ccc(N3CC=C(c4ccccc4C)CC3)c(C(=O)O)c2)c1	1%	8%	40µM*
CCOc1ccc(CNC(=O)c2ccc(Sc3ccc(C)cc3)c(N)c2)cc1OC	u	-41%	-29%
CC(=O)N1CCN(c2ccc(OC[C@H]3CO[C@](Cn4ccnc4)(c4ccc(Cl)cc4Cl)O3)cc2)CC1	-26%	-31%	22µM*!
C#C[C@]1(O)CC[C@H]2[C@@H]3CCc4cc(O)ccc4[C@H]3CC[C@@]21C	-6%	-21%	11µM*!
Oc1ccc(-c2nc3ccccn3c2Nc2ccc3c(c2)OCCO3)cc1	-20%	19%	u
CCOc1cc2c(c(F)c1OCC)C(=N)N(CC(=O)c1cc(N3CCOCC3)c(OC)c(C(C)(C)C)c1)C2	u	-31%	32µM*!
COC(=O)c1c(C)oc2ccc(N(C(=O)c3ccncc3)S(=O)(=O)c3ccc(OC)cc3)cc12	2.2µM*	-68%	22%
O=C1Cc2cc(C(=O)c3ccco3)ccc2N1	x	x	-5%
CCOP(=O)(Cc1ccc(C(=O)Nc2ccc(Br)cc2C#N)cc1)OCC	x	x	13%[29.8 µM]
O=C(NCCc1ccccc1)c1ccc(Cn2c(SCc3ccccc3F)nc3cccnc32)cc1	u	-6%	89µM*
O=C(NCC(c1ccccc1)c1ccccc1)c1nn(-c2ccccc2F)nc1CO	4µM*	-37%	u
Cc1ccnc(NCc2ccc(O)c3ncccc23)c1	x	x	-4%
Cc1ccc(NC(=O)CN2CCSc3ccc(S(=O)(=O)N4CCCC4)cc32)cc1	u	-36%	u
SMILES	HTT prom inh	HTT-AS promoter	NTMT1 inh
CC(C)CC(=O)c1c(O)cc2c(c1O)C(CC(C)C)C1=C(O2)C(C)(C)C(=O)C(C)(C)C1=O (stereo not given)	x	x	-16%[29.8 µM]
O=C1Cc2cc(S(=O)(=O)N3CCN(c4ccc(CO)cc4)CC3)ccc2N1	x	x	50µM*
O=C(NO)C1(CS(=O)(=O)c2ccc(Oc3ccc(Cl)cc3)cc2)CCOCC1	x	x	-16%
C[C@@H](O)[C@@H]1NC(=O)[C@H](CCCCN)NC(=O)[C@@H](Cc2c[nH]c3ccccc23)NC(=O)[C@H](Cc2ccccc2)NC(=O)[C@@H](NC(=O)[C@H](N)Cc2ccccc2)CSSC[C@@H](C(=O)N[C@H](CO)[C@@H](C)O)NC1=O	x	x	-11%[57.5 µM]
Cc1cc(C)c(NC(=O)CN(C)S(=O)(=O)c2ccc3c(c2)CCC(=O)N3)c(C)c1	-6%	0%	u
O=C1CCCC2=C1C(c1ccn[nH]1)N=C(Nc1nc3ccccc3o1)N2 (stereo not given)	x	x	-8%
O=c1c2oc3ccccc3c2n(Cc2ccccc2)c(=O)n1Cc1ccco1	-10%	-16%	89µM*
COc1cccc(C(=O)Nc2ccc3nc(N4CCC(C)CC4)cc(C)c3c2)c1	u	-37%	11%
Nc1nc(OC(c2ccc(-c3cccc(F)c3)cc2)C(F)(F)F)cc(-c2ccc(C[C@@H](N)C(=O)O)cc2)n1 (stereo not given in full)	x	x	5%
CCNC(=O)Nc1ccc(-c2nc3c(c(N4CCOC[C@@H]4C)n2)CCN(C2COC2)C3)cc1	x	x	2%
COc1cccc(C(=O)Nc2ccc([S+](=O)([O-])Nc3nccs3)cc2)c1O	x	x	12%
Brc1ccccc1-c1nc(NCc2ccc(-c3cccnc3)cc2)c2ccccc2n1	x	x	16%
